Test results: the supplement of paper PMC9177965
Values joined by “and” are separate entries in the source; they are usually repeats but may differ in a detail not shown here. Equal entries are not always repeated.

These compounds were tested on HT29 RNF43 G659fs (RNF43 659mut, CRISPR-edited) (assay: cell viability activity relative to DMSO (negative = inhibition); higher = more viable cells (less growth inhibition)). Conditions: 5 µM; 96 h.
Experimental: (§1)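 Broad Repurposing Library primary screen at a single dose of 5 uM. HT29 sg-Ctrl and HT29 RNF43 G659fs CRISPR-edited isogenic cells were seeded at 2500 cells/well in 384-well plates in duplicate and treated for 96 h. Viability was read by CellTiter-Glo and reported as % activity relative to DMSO, with MG132 as the positive control (negative = growth inhibition).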
Compound `c1ccc2c(-c3cnn4cc(-c5ccc(N6CCNCC6)cc5)cnc34)ccnc2c1` has a cell viability activity of -95.2%.
`CCN1CCN(c2ccc(C(C)(C)NC(=O)c3cc4[nH]c5ccccc5c(=O)c4cc3F)cn2)CC1` showed a cell viability activity of -45.9%.
In the case of `Cc1cccc(C)c1NC(=O)CN1CCN(CCCC(c2ccc(F)cc2)c2ccc(F)cc2)CC1`, the cell viability activity is reported as -28.2%.

What follows are compounds tested on HT29 sg-Ctrl (RNF43 wildtype) in the same assay as above. Conditions: 5 µM; 96 h.
Experimental: as §1
`CC(C)c1ccc(C(=O)N=C(N)N)cc1S(C)(=O)=O` showed a cell viability activity of -5.71%.
Compound `CS[C@H]1SC[C@H]2C(=O)N(C)[C@@H](C(C)C)C(=O)OC[C@@H](NC(=O)c3cnc4ccccc4n3)C(=O)N[C@@H](C)C(=O)N(C)[C@@H]1C(=O)N(C)[C@@H](C(C)C)C(=O)OC[C@@H](NC(=O)c1cnc3ccccc3n1)C(=O)N[C@@H](C)C(=O)N2C` has a cell viability activity of -86.6%.
`CN[C@H]1CN(c2ccc3c(=O)c(C(=O)O)cn(-c4nccs4)c3n2)C[C@@H]1OC` gave a cell viability activity of -30.9%.
`CC[C@@]1(O)C(=O)OCc2c1cc1n(c2=O)Cc2c-1nc1cc(F)c(C)c3c1c2[C@@H](N)CC3` showed a cell viability activity of -90.4%.
`Cc1cccc(/C=N/Nc2cc(N3CCOCC3)nc(OCCc3ccccn3)n2)c1` showed a cell viability activity of -62.4%.
`CNc1ncc2cc(-c3cc(NC(=O)NCCC(C)(C)C)c(F)cc3C)c(C)nc2n1` showed a cell viability activity of -58.9%.
`CC(C)NC[C@@H](C(=O)N1CCN(c2ncnc3c2[C@H](C)C[C@H]3O)CC1)c1ccc(Cl)cc1` was tested, and the cell viability activity was -35.4%.
Compound `COc1cccc2c1C(=O)c1c(O)c3c(c(O)c1C2=O)C[C@@](O)(C(=O)CO)C[C@@H]3O[C@H]1C[C@H](N)[C@@H](O)[C@H](C)O1` has a cell viability activity of -76.5%.
Compound `CC(C)Oc1ccc(C(=O)N[C@H](CNC(=O)CN(C)C)Cc2ccc(-c3cn4cccc([C@H](C)O)c4n3)cc2)cc1Cl` has a cell viability activity of -59.4%.
`CC(C)NCCCn1c(Sc2cc3c(cc2I)OCO3)nc2c(N)ncnc21` gave a cell viability activity of -85.8%.
Work on `O=C(NNc1nc2cc(F)ccc2n2cccc12)c1cnccn1` yielded a cell viability activity of -88.3%.
In the case of `CCc1nc(C(N)=O)c(Nc2ccc(N3CCC(N4CCN(C)CC4)CC3)c(OC)c2)nc1NC1CCOCC1`, the cell viability activity is reported as -61.8%.
Compound `COc1cc(OCc2cccc(-c3ccccc3)c2C)cc(OC)c1CN1CCCC[C@H]1C(=O)O` has a cell viability activity of -3.46%.
`CCCCc1ccc2[nH]c(NC(=O)OC)nc2c1` showed a cell viability activity of -76.7%.
`C[n+]1cc2c3c(ccc2c2ccc4cc5c(cc4c21)OCO5)OCO3` gave a cell viability activity of -96.2%.
`COc1cc2ncnc(Nc3ccc(F)c(Cl)c3)c2cc1NC(=O)/C=C/CN1CCCCC1` showed a cell viability activity of -77.9%.
Work on `CO[C@@H](C)Cn1c(=O)n(C)c2cnc3ccc(-c4cncc(C(C)(C)O)c4)cc3c21` yielded a cell viability activity of -78.6%.
In the case of `N[C@@H](Cn1ccc(=O)n(Cc2ccccc2C(=O)O)c1=O)C(=O)O`, the cell viability activity is reported as -34.1%.
`CCCCCCCCc1ccc(CCC(N)(CO)CO)cc1` showed a cell viability activity of -94.1%.
`COc1ccc2c(c1)c(C1=C(c3c[nH]c4ccccc34)C(=O)NC1=O)cn2CCCN(C)C` showed a cell viability activity of -88.9%.
For `C=C1C(=O)CC2CC3OC3(C)CCC3OC3(C)C[C@H](OC(C)=O)C1C2(C)C` (stereo partly specified), the cell viability activity was -25.5%.
`O=C(NOCC(O)CO)c1cc(Br)c(F)c(F)c1Nc1ccc(I)cc1F` (stereo unspecified) showed a cell viability activity of -79.7%.
Work on `Nc1ncn([C@@H]2O[C@H](CO)[C@@H](O)[C@H]2O)c(=O)n1` yielded a cell viability activity of -7.11%.
With `CN(NC(=O)CC(=O)NN(C)C(=S)c1ccccc1)C(=S)c1ccccc1` the cell viability activity was -15.3%.
For `C[C@H]1O[C@@H](O[C@H]2CC[C@@]3(C)[C@H](CC[C@@H]4[C@@H]3C[C@@H](O)[C@]3(C)[C@@H](C5=CC(=O)OC5)CC[C@]43O)C2)C[C@H](O)[C@@H]1O[C@H]1C[C@H](O)[C@H](O[C@H]2C[C@H](O)[C@H](O[C@@H]3O[C@H](CO)[C@@H](O)[C@H](O)[C@H]3O)[C@@H](C)O2)[C@@H](C)O1`, the cell viability activity was -91.5%.
`CNC(=O)CN1CCC(Oc2cc3c(Nc4cccc(Cl)c4F)ncnc3cc2OC)CC1` showed a cell viability activity of -24.1%.
With `CN(C)CCOc1ccc(-c2nc(-c3ccncc3)c(-c3ccc4c(c3)CC/C4=N\O)[nH]2)cc1` the cell viability activity was -45.8%.
Work on `CCn1cc(-c2ccnc3[nH]c(-c4cccc(CN(C)C)c4)cc23)c(-c2ccc(NC(=O)N(C)C)cc2)n1` yielded a cell viability activity of -63.8%.
In the case of `CC(NCCC(c1ccccc1)c1ccccc1)c1ccccc1` (stereo unspecified), the cell viability activity is reported as -69.7%.
`O=C1NC(=O)[C@@H](c2cn3c4c(cccc24)CCC3)[C@@H]1c1c[nH]c2ccccc12` gave a cell viability activity of -61.7%.
With `N#Cc1ccc(COC[C@H]2O[C@@H](n3c(NCc4ccc(Cl)c(Cl)c4)nc4c(N)ncnc43)[C@H](O)[C@@H]2O)cc1` the cell viability activity was -31.3%.
`CC(C)c1cc(-c2n[nH]c(=O)n2-c2ccc3c(ccn3C)c2)c(O)cc1O` gave a cell viability activity of -81.7%.
For `CO[C@H]1/C=C\C=C(/C)C(=O)NC2=CC(=O)C(NCCN(C)C)=C(C[C@@H](C)C[C@H](OC)[C@H](O)[C@@H](C)/C=C(\C)[C@@H]1OC(N)=O)C2=O`, the cell viability activity was -92.1% and -90.4%.
`C=CCCCCCCCCC(=O)O` was tested, and the cell viability activity was -72%.
With `O=C(NC1CCNCC1)c1n[nH]cc1NC(=O)c1c(Cl)cccc1Cl` the cell viability activity was -83.8%.
`c1ccc2c(-c3cnn4cc(-c5ccc(N6CCNCC6)cc5)cnc34)ccnc2c1` gave a cell viability activity of -95.7%.
For `CCN1CCN(c2ccc(C(C)(C)NC(=O)c3cc4[nH]c5ccccc5c(=O)c4cc3F)cn2)CC1`, the cell viability activity was -42.7%.
For `Cc1cccc(C)c1NC(=O)CN1CCN(CCCC(c2ccc(F)cc2)c2ccc(F)cc2)CC1`, the cell viability activity was -46%.
